SARS PLpro yeast: inhibitors of SARS-CoV papain-like protease in yeast; S. cerevisiae expressing SARS-CoV PLpro, growth rescue; AID 485353; Potency, µM (doses to about 32.9 µM), inactives show at the top dose activity, positive = growth rescue, hits mostly activators; 0.19% of 330,000 active; calls by dose curve; note: potency is the fitted concentration of half-maximal effect; 0% is about no effect; nearly all actives have a fitted effect of over 55% in size
AMA1 RON2 block: AMA1-RON2 (P. falciparum) interaction inhibition; AID 720542; Potency, µM (top dose mostly 58.2 µM), for the others: top-dose activity change, negative = inhibition, most hits filed as inhibitors; 0.2% of 360,000 active; AlphaScreen AMA1-biotinylated RON2 peptide binding;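 note: potency is the fitted concentration of half-maximal effect; 0% = vehicle wells and -100% = peptide control; nearly all actives have a fitted effect of over 45% in size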
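AMA1 (3D7) with his tag at 25 nM final met compounds first, then biotinylated RON2 peptide at 25 nM; detection used donor plus acceptor beads, 10 µg/mL apiece, read by AlphaScreen after 30 min at room temperature.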
Shiga toxin inh: blocks Shiga toxin action in Vero cells; inhibition, % at 38.7 µM; AID 2315; 9.2% of 290,000 active; Vero cells, Shiga toxin protein synthesis inhibition reporter; in the data active = inhibition mostly above about 28%, no sharp cut-off; inactive = mostly below about 43%; note: 0% is about no effect
AmpC no deterg: blocks E. coli AmpC beta-lactamase in detergent-free assay | P00811 | AmpC nitrocefin hydrolysis, absorbance 480 nm, 0.0001% Triton | Potency, µM (titrated, usually from 57.1 µM), for inactives: at the highest dose activity change, negative = inhibition, hits mostly inhibitors | 0.52% of 330,000 active;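 note: potency is the fitted concentration of half-maximal effect; plate controls were no compound for no effect and no enzyme for full effect; nearly all actives have a fitted effect of over 20% in size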
Target sequence (P00811 whole entry, looked up): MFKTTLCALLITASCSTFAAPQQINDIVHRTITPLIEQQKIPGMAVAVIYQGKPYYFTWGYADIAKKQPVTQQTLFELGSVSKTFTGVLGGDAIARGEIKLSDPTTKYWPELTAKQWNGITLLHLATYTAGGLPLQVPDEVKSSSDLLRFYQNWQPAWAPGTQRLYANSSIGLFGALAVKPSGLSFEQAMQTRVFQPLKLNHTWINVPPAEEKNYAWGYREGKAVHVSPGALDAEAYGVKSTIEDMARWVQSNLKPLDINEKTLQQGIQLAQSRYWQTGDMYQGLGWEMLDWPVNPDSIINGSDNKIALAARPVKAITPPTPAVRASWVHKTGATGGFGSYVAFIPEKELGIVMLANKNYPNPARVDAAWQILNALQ
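20 mM phosphate pH 7.0 + 0.01% (detergent screen) or 0.0001% Triton X-100; 5.3 nM AmpC reagent; cpd preinc 15 min RT; nitrocefin (800 uM stock) to start; A480 q20 s × 4 min; Activity was normalised to no-enzyme and no-compound control wells.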
AmpC detergent: blocks E. coli AmpC beta-lactamase in detergent assay | 0.041% of 370,000 active | P00811 | AmpC hydrolysis of nitrocefin, absorbance 480 nm, 0.01% Triton | Potency, µM (titrated, usually from 114 µM), inactives show at the highest dose activity change, negative = inhibition, hits mostly inhibitors;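 note: potency is the fitted concentration of half-maximal effect; 0% = no-compound wells and -100% = no-enzyme wells; nearly all actives have a fitted effect of over 25% in size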
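AmpC (5.3 nM in the dispensed reagent) in 20 mM phosphate pH 7.0 with 0.01% (detergent screen) or 0.0001% Triton X-100 was preincubated with compounds for 15 min at room temperature. Nitrocefin was then added from an 800 uM solution, and hydrolysis was followed at 480 nm.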
CHX counter: affects cycloheximide protein synthesis inhibition readout, counter-screen; AID 2314; 12% of 300,000 active; max response, %; cell reporter, cycloheximide protein synthesis inhibition counterscreen; in the data active = max response mostly above about 13%, no sharp cut-off; inactive = mostly below about 14%; note: read at 38.3 µM for the half of the compounds with a filed dose; 0% is about no effect
* = called active by the depositor; ? = inconclusive; / = not tested or not shown; [ ] = another dose, or the depositor's remark. This excerpt belongs to a sample that is enriched for hits. Unless noted, calls come from the whole dose curve; as a rule, active = well fitted curve in the direction sought with a large enough effect; inconclusive = small, poorly fitted or top-dose-only effect, or another doubt; inactive = no such curve, though single readings can be large; an effect the other way counts as inactive or inconclusive.

SMILES	SARS PLpro yeast	AMA1 RON2 block	Shiga toxin inh	AmpC no deterg	AmpC detergent	CHX counter
CCOC(=O)C1C(=O)CC(C)(O)C(C(=O)OCC)C1c1ccc2c(c1)OCO2 (centres undefined)	/	12.4%	/	/	/	/
c1ccc(CCNCC2COc3ccccc3O2)cc1 (centres undefined)	0.0%	-2.3%	27.9*	-21.4%	-6.7%	18.8*
C/C(=N\NC(=O)c1ccc(Cn2cc(Br)cn2)o1)c1cccc(NC(=O)C(C)C)c1	4.9%	-2.9%	8.6	-7.0%	7.8%	19.9*
COc1ccccc1/C=C/C=N/N1CCN(c2ccccn2)CC1	-0.9%	-21.9%	-9.3	-19.3%	-3.6%	-4.2
N#Cc1ccccc1NC(=O)c1ccc2c(Cl)c3c(nc2c1)CCCC3	?	-21.7%	90.6*	-3.7%	-7.3%	53.0*
CC(=O)c1cccc(NC(=O)c2onc(C)c2Cl)c1	5.4%	-9.8%	24.1	-7.2%	4.7%	17.4*
COc1ccccc1N1C(=O)CC(Sc2n[nH]c(-c3cccc(C)c3)n2)C1=O (centres undefined)	-83.1%	15.1%	8.9	15.8µM*	-6.1%	-1.6
CC1(C)N=C(N)NC(Nc2ccc(Br)cc2)=N1	-4.7%	15.7%	-16.0	-30.5%	-0.8%	6.9
O=C(CCSc1ccccc1)NCC1CCCO1 (centres undefined)	3.4%	9.7%	63.4*	-6.8%	-2.9%	29.4*
Cc1nn(CC(=O)NCc2cccc(F)c2)c(=O)c2cccn12	1.3%	5.9%	-12.9	-2.0%	-3.3%	-5.8
CCC(=O)N1N=C(c2cccc(NS(C)(=O)=O)c2)CC1c1cccs1 (centres undefined)	1.9%	3.3%	-1.7	-17.4%	-11.4%	1.4
COc1ccc(CNC(=O)C(OC(=O)c2ccco2)c2ccc(F)cc2)cc1 (centres undefined)	0.0%	16.0%	18.2	-26.3%	-13.7%	-2.5
CC1(C(=O)NCc2cccc(Cl)c2)Cc2c(-c3cccc(C(N)=O)c3)ccnc2O1 (centres undefined)	/	-6.1%	/	/	/	/
CC(=O)Nc1ccc(C=NNc2nnc(NN=Cc3ccc(NC(C)=O)cc3)c3ccccc23)cc1	/	2.5%	/	/	/	/
O=C(Nc1sc2c(c1C(=O)O)CCC2)c1ccc(F)cc1	-10.5%	9.5%	37.4*	-21.1%	-2.8%	8.4
Cc1cc(-c2nnc(-c3cc4ccccc4oc3=O)o2)c(C)n1-c1ccccc1	2.8%	6.7%	35.6	-11.8%	1.1%	31.7*
COc1ccc(NC(=O)CN(C)S(=O)(=O)c2ccc3nc(C)sc3c2)cc1Cl	/	/	/	/	-3.2%	/
O=C(CCN1C(=O)C2CC=CCC2C1=O)Nc1nc(-c2ccc(F)c(F)c2)cs1 (centres undefined)	0.8%	35.6%	/	0.6%	8.1%	/
COC(=O)Cc1csc(Nc2ccccc2)n1	-10.6%	1.0%	96.7*	-13.1%	-0.6%	31.2*
COc1cc(NC(=O)c2cccc(Br)c2)nc(OC)n1	-1.7%	-3.1%	71.0*	3.0%	8.7%	40.4*
Cc1cc(Cl)ccc1NC(=O)C1COc2ccccc2O1 (centres undefined)	-12.4%	3.1%	86.7*	-26.1%	10.7%	37.3*
O=Cc1cccc(OCc2cccc3ccccc23)c1	-0.7%	21.6%	63.2*	-34.7%	-2.9%	34.2*
COc1ccc2oc(C(=O)NC(C)(C)C)c(C)c2c1	4.1%	5.9%	95.8*	-15.9%	-0.4%	49.3*
Cc1ccc(NC(=O)C(OC(=O)c2cnc(C)cn2)c2ccccc2)c([N+](=O)[O-])c1 (centres undefined)	-3.3%	-27.4%	8.1	63.6%	3.1%	14.3*
CCOC(=O)c1[nH]c2ccc(Br)cc2c1NC(=O)CNC	4.7%	9.1%	-5.9	-2.8%	?	-6.2
C/C(=N\NC(=O)c1c(C)nc2ccccn12)c1cccc([N+](=O)[O-])c1	-1.4%	-16.6%	21.2	-19.8%	0.4%	8.7
CCc1nnc(NC(=O)CSc2ccc(-c3ccco3)nn2)s1	-1.8%	-5.3%	16.9	-13.4%	-0.3%	8.6
O=c1oc2ccccc2cc1-c1nc2ccccc2o1	-2.9%	41.2%	71.0*	-19.8%	-1.9%	37.8*
